LmPK inh: qHTS Assay for Inhibitors of Leishmania Mexicana Pyruvate Kinase (LmPK); AID 1721, 2009; 290,000 tested, 0.37% active; purified LmPK, Kinase-Glo ATP luminescence, 1 h; Potency, µM (top dose mostly 57.5 µM), actives largely listed as inhibitors
Target sequence (Q27686 whole entry, looked up): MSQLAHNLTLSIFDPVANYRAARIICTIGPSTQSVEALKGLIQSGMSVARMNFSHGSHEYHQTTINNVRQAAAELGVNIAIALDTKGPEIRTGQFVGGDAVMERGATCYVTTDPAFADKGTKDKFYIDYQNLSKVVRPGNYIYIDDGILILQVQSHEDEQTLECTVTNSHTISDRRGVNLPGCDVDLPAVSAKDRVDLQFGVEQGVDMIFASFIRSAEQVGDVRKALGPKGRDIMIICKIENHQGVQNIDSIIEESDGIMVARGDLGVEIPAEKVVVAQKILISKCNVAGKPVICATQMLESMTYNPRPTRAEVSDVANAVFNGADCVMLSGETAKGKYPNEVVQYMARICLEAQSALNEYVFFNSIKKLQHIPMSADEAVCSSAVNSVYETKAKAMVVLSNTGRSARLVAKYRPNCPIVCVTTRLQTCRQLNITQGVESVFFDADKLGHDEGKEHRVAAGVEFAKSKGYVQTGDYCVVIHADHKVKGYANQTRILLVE
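Purified LmPK (0.1 nM) with 0.5 mM PEP and 0.1 mM ADP in imidazole buffer pH 7.2 with MgCl2/KCl, 1 h at room temperature. ATP formed was read by luciferase luminescence and normalized to no-enzyme and uninhibited controls.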
Tb PYK inh: qHTS of Trypanosoma Brucei Inhibitors; pyruvate kinase (Trypanosoma brucei), Q57TT1; TbPYK enzyme, Kinase-Glo Plus ATP luminescence, 45 min; Potency, µM (top dose mostly 76.8 µM), actives largely listed as inhibitors; 410,000 tested, 0.12% active; also: nearly all actives have a fitted effect of over 50% in size
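Assay buffer: 50 mM TEA pH 7.2, 100 mM KCl, 10 mM MgCl2, 0.05% BSA, 0.01% Tween-20. Pyruvate kinase from T. brucei plus substrate met compound, then ADP (130 uM final). Luminescence was read post 45 min RT.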
Vaccinia Venus: qHTS for Stage-Specific Inhibitors of Vaccinia Orthopoxvirus: Venus Reporter Primary qHTS; Vaccinia virus Venus reporter expression, fluorescence; 330,000 tested, 0.46% active; Potency, µM (top dose mostly 36.5 µM), actives largely listed as inhibitors; calls by dose curve; tested in A549 cells; also: nearly all actives have a fitted effect of over 30% in size
HCMV antiviral: qHTS Assay for inhibitors of the human cytomegalovirus (HCMV); HFF cells, HCMV-luciferase reporter, 72 h; active compounds read low; 410,000 tested, 4.5% active; AID 1259415, 2018; activity change, negative = inhibition, % at 57.5 µM; in the data active = activity change below about -60%; inconclusive = no clear call, values can overlap the other calls; inactive = above about -39%
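After 16 h attachment at 37C, HFF cells received test compound and HCMV-luciferase (1 PFU/cell); reporter luminescence read 72 h later, data normalized against buffer-only and known inhibitor Salinomycin.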
VACV mCherry inh: qHTS for Stage-Specific Inhibitors of Vaccinia Orthopoxvirus: mCherry Reporter Primary qHTS | Vaccinia virus mCherry reporter infection, fluorescence | Potency, µM (titrated, usually from 36.5 µM), hits mostly inhibitors | 310,000 tested, 0.63% active | AID 720579, 2013; calls by dose curve; tested in A549 cells; also: nearly all actives have a fitted effect of over 35% in size
Hits are given with their value; . = inactive; ? = inconclusive; / = not tested or not shown; + = active, no number; ! = not active in a repeat; [ ] = dose if it differs, or a comment. A selection: hits, their analogues and other compounds. The true share with any hit is near 5%. Unless noted, calls follow the shape of the dose curve; as a rule, active = well fitted curve in the direction sought with a large enough effect; inconclusive = small, poorly fitted or top-dose-only effect, or another doubt; inactive = no such curve, though single readings can be large; an effect the other way counts as inactive or inconclusive.

SMILES | LmPK inh | Tb PYK inh | Vaccinia Venus | HCMV antiviral | VACV mCherry inh
Cc1cccc(-c2nnc(SCCC(=O)O)o2)c1 | / | . | . | -87.8 | .
CC1CCCN(c2ccc(C(=O)N3CCC4(CC3)OCCO4)cc2[N+](=O)[O-])C1 (stereo unspecified) | . | . | . | . | .
COc1ccc(/C=C2\SC(=S)N(CCCC(=O)Nc3ccccn3)C2=O)cc1OC | . | . | . | -99 | ?
COc1ccc(-n2nc3ccc(NC(=O)c4cccc(OCCC(C)C)c4)cc3n2)cc1 | / | . | . | . | .
O=C(c1ccc(Br)cc1)C(CN1CCOCC1)c1ccccc1 (stereo unspecified) | . | . | . | . | .
COc1cccc2cc(C(C)N(CCCN3CCOCC3)C(=S)Nc3cccc(C)c3)oc12 (stereo unspecified) | . | . | . | . | .
CC1=C(C(=O)Nc2cccc(C(=O)NC3CCCC(C)C3C)c2)SCCO1 (stereo unspecified) | . | . | .[7.34 µM] | . | .[7.34 µM]
CCOC(=O)C1(CCOc2ccccc2)CCN(Cc2ccc(-n3cccn3)cc2)CC1 | . | . | ? | -61.4 | ?
Cc1ccc(Cc2c(-c3ccco3)nc3c4ccccc4ccn23)cc1 | / | . | . | . | .
Cc1cccc(CN2CC=C(c3noc(CCC(=O)Nc4ccc(C)c(F)c4)n3)CC2)c1 | / | . | . | . | .
C=C1C(=O)OC2C=C(CO)C3OC3C3OC3(C)CC(OC(=O)/C(=C/C)COC(C)=O)C12 (stereo unspecified) | / | . | . | -100.4 | ?
O=C(c1cnccn1)N1CCc2ccccc21 | . | . | / | . | /
O=[N+]([O-])c1ccc(O)c(C2=NNC(c3ccccc3F)C2)c1 (stereo unspecified) | . | . | 11.2µM | . | ?
CN(C)C(=O)/C=C\c1cn(-c2ccccc2)nc1-c1ccc2c(c1)OCCO2 | . | . | . | -84.9 | .
COc1ccccc1-n1c(-c2ccccc2)c[nH]c1=S | 11µM | ? | / | . | /
O=C(NCc1ccc(Cl)cc1)C1=Cc2cc(Cl)ccc2OC1 | . | . | / | . | /
CCOc1ccc(-n2c(-c3cccs3)nc3ccccc3c2=O)cc1 | . | . | . | -66 | .
CC(C)c1ccc(S(=O)(=O)c2cn(CC(=O)Nc3ccc(F)cc3)c3ccccc3c2=O)cc1 | / | . | . | -107.1 | .
COc1ccccc1CNC(=O)c1nn(C)c2c1CS(=O)(=O)c1ccccc1-2 | . | . | . | + | .
O=C(NCc1ccccc1)C(c1cccnc1)N(C(=O)c1ccccn1)c1cccc(F)c1 (stereo unspecified) | . | . | . | . | .
Cc1scc(C(=O)NNC(=S)NC(C)c2ccccc2)c1C (stereo unspecified) | . | . | . | -78 | .
CC1=CC2=NC(=O)/C(=C\c3ccc(-c4ccc(Cl)cc4)o3)C(=N)N2O1 | . | / | / | ? | /
CCOc1ccc(C2=Nn3c(nnc3-c3ccccc3OC)SC2)cc1 | . | . | / | -94.3 | /
COc1ccc2nc(Nc3nc(CSc4nc5ccccc5[nH]4)cc(=O)[nH]3)nc(C)c2c1 | . | . | ? | -98 | ?
CCc1ccc(CCC(=O)Nc2ncc(Cc3ccccc3Cl)s2)o1 | . | . | ? | -60.8 | .
SMILES | LmPK inh | Tb PYK inh | Vaccinia Venus | HCMV antiviral | VACV mCherry inh
COc1cc(/C=C2\CC/C(=C\c3cc(OC)c(O)c(OC)c3)C2=O)cc(OC)c1O | . | ? | . | -98 | .
O=C(Nc1cccc(-c2nc3ccccc3s2)c1)c1ccc2c(c1)OCO2 | . | . | . | . | .
CS(=O)(=O)N1CCc2cc(-c3csc(NC(=O)Cc4cccs4)n3)ccc21 | . | . | ? | -94 | ?
NC(=S)Nc1cccc2cc3ccccc3cc12 | . | . | / | -105.4 | /
Cc1c(C(=O)Nc2ccc(F)c(F)c2)oc2ccc(S(=O)(=O)N3CCCCC3)cc12 | . | . | ? | . | ?
COc1cc2c(cc1OC)C(C)N(C(=O)c1ccc(Cl)c(S(=O)(=O)N3CCCCC3)c1)CC2 (stereo unspecified) | . | . | / | -64 | /
CC(=O)c1ccc2noc(-c3ccccc3)c2c1 | . | . | . | . | .
COc1ccc(C(=O)c2cn(Cc3ccc(C)cc3)c3cc4c(cc3c2=O)OCO4)cc1 | / | . | .[7.34 µM] | -65 | .[7.34 µM]
Cc1ccc(-c2nnc(Nc3cccc(O)c3)c3ccccc23)cc1S(=O)(=O)NCC1CCCO1 (stereo unspecified) | / | . | . | ? | .
Cc1ccc(OCCN2C(=O)C(=O)c3cc(C)ccc32)cc1 | . | . | .[7.34 µM] | -92 | ?
COc1ccc(CN2CCN(S(=O)(=O)c3ccc(NC(C)=O)cc3)CC2)c(OC)c1OC | . | . | . | -97.5! | .
Clc1ccc(N2CCN(c3ncnc4c3nc3n4CCCC3)CC2)cc1 | / | . | .[7.34 µM] | -69 | ?
COc1ccc(/C=C/C(=O)Nc2ccc3nc(N4CCC(C)CC4)cc(C)c3c2)cc1OC | / | . | .[7.34 µM] | -87.6 | .[7.34 µM]
CC(=O)Nc1ccc(NC(=O)C2CCCN2C(=O)Nc2ccccc2[N+](=O)[O-])cc1 (stereo unspecified) | . | . | . | . | .
C=CCNc1ncnc2c1[nH]c1ccccc12 | . | . | . | . | /
O=[N+]([O-])c1ccc(Cl)c(S(=O)(=O)NC2=NCCC2)c1 | / | . | . | . | ?
CC(C)Oc1ccc(C(=O)/C(=C\c2cccs2)c2nc3ccccc3o2)cc1 | . | . | . | -73 | .
COc1ccc(CNC(=O)N2CCN(S(=O)(=O)c3ccc(C)cc3C)CC2)cc1 | . | . | . | . | .
COc1cc2c(cc1OC)CN1CCc3cc(OC)c(OC)cc3C1C2 (stereo unspecified) | / | / | / | . | /
Cc1ccc(C(C(=O)NC2CCCCC2)N(CC2CCCO2)C(=O)CCCC(=O)Nc2ccccn2)cc1 (stereo unspecified) | . | . | . | -71 | .
COc1ccccc1CN(Cc1nc2ccccc2c(=O)[nH]1)S(=O)(=O)c1ccc2ccccc2c1 | . | . | ? | . | ?
Clc1cccc(CN2CCc3c([nH]c4ccccc34)C2)c1Cl | . | . | . | -91.0 | .
O=C(NCc1ccccc1)C1=C[C@@H](C2CCCCC2)C[C@@H](OCCCCO)O1 | / | . | . | . | .
CCN(CC)[C@@H](C)CN1c2ccccc2Sc2ccccc21 | / | . | / | / | /
O=C1C=C(c2ccccc2)CC(c2cccs2)C1n1cnc([N+](=O)[O-])c1 (stereo unspecified) | . | . | . | . | /
O=S(=O)(c1ccc2ccccc2c1)N1CCN=C1SCc1cccnc1 | . | . | . | . | .
NC(=O)NCCCC(NC(=O)c1ccc(C#CC2(O)CCCCC2)cc1)C(=O)O (stereo unspecified) | . | . | . | . | .
CCN(C(=O)CN1C(=O)NC(c2ccccc2)(c2ccc(C)c(C)c2)C1=O)C1CCCCC1 (stereo unspecified) | / | . | / | . | /
COc1cccc(C(=O)Nc2ccccc2OCc2cc(=O)n3ccccc3n2)c1 | / | . | . | . | .
Cc1ccc(N(C)S(=O)(=O)c2c(C)[nH]c(C)c2C(=O)N2CCCC2)cc1 | . | . | .[7.34 µM] | . | .[7.34 µM]

Bioassay records: PubChem BioAssay, National Center for Advancing Translational Sciences (NCATS)
